{"source": "the GenesisPotency data set", "note": "The whole screen tested about 290,000 compounds, of which about 3,000 (1%) were called active. Rule as the data show it: active = inhibition mostly above about 36% (no sharp cut-off); inactive = mostly below about 34%. The sample as a whole holds a higher share of actives than the screen did.", "data": [{"molecular_target": "T1, Nucleotide-binding oligomerization domain-containing protein 1, Homo sapiens (UniProt Q9Y239)", "T1 sequence (whole entry)": "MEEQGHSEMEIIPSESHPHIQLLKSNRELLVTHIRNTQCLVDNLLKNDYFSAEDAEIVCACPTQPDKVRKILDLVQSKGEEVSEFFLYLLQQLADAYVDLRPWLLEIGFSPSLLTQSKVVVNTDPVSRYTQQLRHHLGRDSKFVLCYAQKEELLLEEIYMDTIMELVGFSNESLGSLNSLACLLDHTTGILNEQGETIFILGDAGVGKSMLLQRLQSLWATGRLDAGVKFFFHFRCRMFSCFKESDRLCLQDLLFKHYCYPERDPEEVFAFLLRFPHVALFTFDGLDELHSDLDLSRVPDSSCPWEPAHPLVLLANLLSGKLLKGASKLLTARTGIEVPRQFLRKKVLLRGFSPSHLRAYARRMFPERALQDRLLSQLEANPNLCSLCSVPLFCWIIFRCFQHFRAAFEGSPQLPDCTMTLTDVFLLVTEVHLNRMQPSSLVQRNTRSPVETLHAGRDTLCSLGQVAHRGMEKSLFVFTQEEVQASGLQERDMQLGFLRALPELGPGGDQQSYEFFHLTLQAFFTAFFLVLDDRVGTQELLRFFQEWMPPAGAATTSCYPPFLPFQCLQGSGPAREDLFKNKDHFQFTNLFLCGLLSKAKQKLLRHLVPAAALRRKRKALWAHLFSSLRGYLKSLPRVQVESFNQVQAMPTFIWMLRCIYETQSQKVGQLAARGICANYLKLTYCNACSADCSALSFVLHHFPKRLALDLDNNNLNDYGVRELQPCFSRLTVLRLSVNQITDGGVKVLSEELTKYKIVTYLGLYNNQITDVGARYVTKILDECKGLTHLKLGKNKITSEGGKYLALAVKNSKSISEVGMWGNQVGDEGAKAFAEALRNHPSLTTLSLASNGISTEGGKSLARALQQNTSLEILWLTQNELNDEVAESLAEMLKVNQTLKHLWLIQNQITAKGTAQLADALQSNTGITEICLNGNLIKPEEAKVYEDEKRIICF", "test": "inhibition of NOD1-driven NF-kB reporter – cell-based, luminescence, uHTS, primary screen (AID 1578)", "values": [{"smiles": "Cc1ncoc1C(=O)NC1CCCc2c1cnn2-c1ccc(C(C)(C)C)cc1", "note": "(centres undefined)", "outcome": "active"}, {"smiles": "O=C(COc1ccc(Cl)cc1Cl)Nc1ccc(C(=O)Nc2ccccc2C(=O)O)cc1", "outcome": "active"}, {"smiles": "COc1cc(OC)c(N(C)S(=O)(=O)c2cccc(C(=O)OCC(=O)c3c[nH]c4ccccc34)c2)cc1Cl", "outcome": "active"}, {"smiles": "COc1ccc(NS(=O)(=O)c2cccc(NC(=O)c3ccc(Cl)nc3)c2)cc1", "outcome": "active"}, {"smiles": "O=C(N/N=C/c1ccccn1)c1sc2ccccc2c1Cl", "outcome": "active"}, {"smiles": "COc1ccc(C)cc1NC(=O)CSc1ccc(-c2ccccn2)nn1", "outcome": "active"}, {"smiles": "Cc1ccc(C)c(OCC(=O)Nc2nc3ccc([N+](=O)[O-])cc3s2)c1C", "outcome": "active"}, {"smiles": "O=[N+]([O-])c1ccc(/C=N/N=C/c2ccc([N+](=O)[O-])o2)o1", "outcome": "active"}, {"smiles": "O=C(N/N=C/c1ccc([N+](=O)[O-])o1)c1ccc2c(c1)OCO2", "outcome": "active"}, {"smiles": "Cc1scc(C(=O)N/N=C/c2ccc([N+](=O)[O-])o2)c1C", "outcome": "active"}, {"smiles": "O=C(N/N=C/c1ccc([N+](=O)[O-])o1)c1ccccc1-n1cccc1", "outcome": "active"}, {"smiles": "O=C(N/N=C/c1ccc([N+](=O)[O-])o1)c1ccccc1NS(=O)(=O)c1cccs1", "outcome": "active"}, {"smiles": "Cc1nn(-c2cc(C(F)(F)F)ccc2Cl)c2nc(C(Cl)(Cl)Cl)[nH]c(=O)c12", "outcome": "active"}, {"smiles": "Cc1nn(-c2cccc(Cl)c2)c2nc(C(F)(F)F)[nH]c(=O)c12", "outcome": "active"}, {"smiles": "COc1cccc(N2CCN(c3ncnc4c3cnn4-c3ccc(C)cc3C)CC2)c1", "outcome": "active"}, {"smiles": "COc1ccc(-c2n(CC(=O)OC3CC(C)CCC3C(C)C)c3ccccc3[n+]2C)cc1.[Cl-]", "note": "(centres undefined)", "outcome": "active"}, {"smiles": "Cc1csc(SCC(=O)Nc2cccc3nsnc23)n1", "outcome": "active"}, {"smiles": "Cc1noc(C)c1CSc1nc2ccccc2nc1NS(=O)(=O)c1ccc(Cl)cc1", "outcome": "active"}, {"smiles": "Cc1[nH]nc2ncc(C(=O)c3ccccc3O)cc12", "outcome": "active"}, {"smiles": "Fc1ccc(CSc2nnc(-c3ccncc3)o2)cc1", "outcome": "active"}, {"smiles": "Clc1ccc(CSc2nnc(-c3ccncc3)o2)cc1", "outcome": "active"}, {"smiles": "O=c1cc(-c2ccccc2Cl)oc2c([N+](=O)[O-])c(O)cc(O)c12", "outcome": "active"}, {"smiles": "CCOc1ccccc1NC(=O)CSc1nc2nc(-c3cccs3)cc(C(F)(F)F)c2c(=O)[nH]1", "outcome": "active"}, {"smiles": "Cc1ccc(C)c(NC(=O)CSc2nc3nc(-c4cccs4)cc(C(F)(F)F)c3c(=O)[nH]2)c1", "outcome": "active"}, {"smiles": "O=C(CSc1nc2nc(-c3cccs3)cc(C(F)(F)F)c2c(=O)[nH]1)Nc1ccc(F)c(F)c1", "outcome": "active"}, {"smiles": "O=C(CSc1nc2nc(-c3cccs3)cc(C(F)(F)F)c2c(=O)[nH]1)Nc1c(F)c(F)c(F)c(F)c1F", "outcome": "active"}, {"smiles": "COc1ccc(-c2c(C(F)(F)F)[nH]n3c(=O)cc(-c4ccccc4)nc23)cc1", "outcome": "active"}, {"smiles": "O=c1cc(-c2ccccc2)nc2c(-c3ccccc3)c(C(F)(F)F)[nH]n12", "outcome": "active"}, {"smiles": "CC(=O)/C=C/n1c(=S)oc2ccccc21", "outcome": "active"}, {"smiles": "CC(C)CC(=O)/C=C/n1c(=S)oc2ccccc21", "outcome": "active"}, {"smiles": "CCOC(=O)N1CCN(C(=O)C2CCCN(Cc3nc(-c4ccc(Cl)cc4)oc3C)C2)CC1", "note": "(centres undefined)", "outcome": "active"}, {"smiles": "CC(=O)c1c(C)[nH]c(C(=O)OCC(=O)Nc2sc3c(c2C#N)CCCC3)c1C", "outcome": "active"}, {"smiles": "COc1ccccc1Nc1nc(-c2sc(NC(=O)c3ccco3)nc2C)cs1", "outcome": "active"}, {"smiles": "Br.CC(=O)Nc1nc(C)c(-c2csc(Nc3ccc(O)cc3)n2)s1", "outcome": "active"}, {"smiles": "CC[C@H]1CN2CCc3cc(OC)c(OC)cc3[C@@H]2C[C@@H]1C[C@H]1NCCc2cc(OC)c(OC)cc21.Cl", "outcome": "active"}, {"smiles": "O=C(NC(=S)N1CCN(c2ccc(C(F)(F)F)cc2[N+](=O)[O-])CC1)c1cccs1", "outcome": "active"}, {"smiles": "O=C(NC(=S)N1CCN(c2ccc(Cl)cc2[N+](=O)[O-])CC1)c1cccs1", "outcome": "active"}, {"smiles": "O=C(c1ccc2c(c1)CCN2S(=O)(=O)c1ccccc1)N1CCN(c2ccc(F)cc2)CC1", "outcome": "active"}, {"smiles": "COc1cc(C2CC(c3cccs3)=NN2C(=O)CCl)ccc1OC(F)F", "note": "(centres undefined)", "outcome": "active"}, {"smiles": "COc1ccc(C2CC(c3cccs3)=NN2C(=O)CCl)cc1OC", "note": "(centres undefined)", "outcome": "active"}, {"smiles": "O=C(COc1ccc(C(=O)c2ccccc2)cc1)Nc1cccnc1", "outcome": "active"}, {"smiles": "Cc1ccc(-n2ncc(Br)c(Br)c2=O)cc1", "outcome": "active"}, {"smiles": "COc1cc(OC)nc(-n2ncc(Br)c(Br)c2=O)n1", "outcome": "active"}, {"smiles": "Cc1cccc(/C=C(\\c2nc3ccccc3[nH]2)S(=O)(=O)c2ccccc2)c1", "outcome": "active"}, {"smiles": "CC(C)c1ccc(/C=C(\\c2nc3ccccc3[nH]2)S(=O)(=O)c2ccccc2)cc1", "outcome": "active"}, {"smiles": "O=S(=O)(/C(=C/c1ccc(C(F)(F)F)cc1)c1nc2ccccc2[nH]1)c1ccccc1", "outcome": "active"}, {"smiles": "N=C1SC(c2ccccc2)C(=O)N1c1ncc(Cc2ccccc2Cl)s1", "note": "(centres undefined)", "outcome": "active"}, {"smiles": "Cc1ccc(Cc2cnc(N3C(=N)SC(c4ccccc4)C3=O)s2)cc1", "note": "(centres undefined)", "outcome": "active"}, {"smiles": "N=C1SC(c2ccccc2)C(=O)N1c1ncc(Cc2ccccc2)s1", "note": "(centres undefined)", "outcome": "active"}, {"smiles": "CCOc1ccc2nc(SCc3ccc(CC(=O)O)cc3)c(C#N)cc2c1", "outcome": "active"}, {"smiles": "CSc1nc2ccc(NS(=O)(=O)c3ccc4c(c3)OCCO4)cc2s1", "outcome": "active"}, {"smiles": "Cc1nc2ccc(NS(=O)(=O)c3c(C)c(C)cc(C)c3C)cc2s1", "outcome": "active"}, {"smiles": "Cc1nc2ccc(NS(=O)(=O)c3ccc4c(c3)OCCO4)cc2s1", "outcome": "active"}, {"smiles": "O=C(CCl)Nc1cc(SCC(O)CO)cc([N+](=O)[O-])c1", "note": "(centres undefined)", "outcome": "active"}]}]}
